Reference: PubChem BioAssay (NCATS)
Results filed as inconclusive are left out. Activity calls are given as the source filed them. The call rests on the fitted dose curve; in most records, active means well fitted inhibition curve with a large enough effect; inconclusive means small, poorly fitted or top-dose-only effect; inactive means no such curve, though single readings can be large or run the other way.

Experiment: Primary fluorescence-based thiol-reactive (MSTI) qHTS assay for identification of artifact compounds. (AID 1845221); further: nearly all actives have a fitted effect of over 65% in size;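 on activity change, negative = thiol reactive: thiol-reactive compounds lower the probe fluorescence signal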
Settings: MSTI thiol-reactivity probe, 1 h; series mostly up to 53.8 µM; activity change, negative = thiol reactive: at the top concentration
How it was run: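 In PBS pH 7.4 with 2% DMSO, each compound met 4 uM MSTI for one hour at ambient temperature, shielded from light, before fluorescence detection.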
Potency means the concentration at half of the fitted maximal effect.

Structure (SMILES) | activity change, negative = thiol reactive | Potency
CC(=O)OC1C(O)C(C)(O)C(/C=C/C(=O)O)C2(C)CCCC(C)(C)C12 (stereo unspecified) | 84.8% (inactive) | –
C/C=C(/C)C(=O)OC1CC(C)(C)CC2C3=CCC4C5(C)CCC(OC6OC(C)C(OC7OC(C(=O)O)C(O)C(OC8OC(CO)C(O)C(O)C8OC8OC(CO)C(O)C(O)C8O)C7O)C(O)C6O)C(C)(C)C5CCC4(C)C3(C)C(OC(=O)/C=C/C=C/C=C/CCC)C(OC(C)=O)C12CO (stereo unspecified) | 260% [at 11.5 µM] (inactive) | –
COc1cc([C@H]2OC[C@](O)(Cc3ccc(O[C@@H]4O[C@H](CO)[C@@H](O)[C@H](O)[C@H]4O)c(OC)c3)[C@@H]2CO)ccc1O | -6.16% [at 25.6 µM] (inactive) | –
C[C@@H]1O[C@@H](O[C@@H]2[C@@H](O)[C@H](O[C@H]3[C@H](O[C@H]4CC[C@@]5(C)C(CC[C@]6(C)C5CC=C5[C@@H]7CC(C)(C)CC[C@]7(C(=O)O[C@@H]7O[C@H](CO)[C@@H](O)[C@H](O)[C@H]7O)CC[C@]56C)C4(C)C)O[C@H](C(=O)O)[C@@H](O)[C@@H]3O)OC[C@H]2O)[C@H](O)[C@H](O)[C@H]1O (stereo partly specified) | 351% [at 11.5 µM] (inactive) | –
CC(C)=CC[C@H]1O[C@]2(O)C([C@H]3CCC4[C@@]5(C)CC[C@H](O[C@@H]6O[C@H](CO)[C@H](O)[C@H](O[C@@H]7O[C@H](CO)[C@@H](O)[C@H](O)[C@H]7O)[C@H]6O[C@@H]6O[C@@H](C)[C@H](O)[C@@H](O)[C@H]6O)C(C)(C)C5CC[C@@]4(C)[C@]3(C)[C@H]2O)[C@@]1(C)O (stereo partly specified) | 12.2% [at 11.5 µM] (inactive) | –
O=C(O)c1ccnc2cc(C(OCC3CCC(F)(F)CC3)c3ccccc3Cl)[nH]c12 (stereo unspecified) | 3.22% (inactive) | –
C=C(C)[C@@H]1CC[C@]2(C(=O)O)CC[C@]3(C)[C@H](CCC4[C@@]5(C)CCC(=O)C(C)(C)C5C(O)C[C@]43C)C12 (stereo partly specified) | 38% [at 25.6 µM] (inactive) | –
CC1(C)C[C@H]2C=C(C=O)[C@]3(C(=O)O)C[C@]3(C)[C@H]2C1 | – | 11.9 µM (active)
CC(=O)O[C@@H](C[C@@H]1C=C(C)C(=O)O1)[C@H](C)[C@H]1CCC2[C@@]3(C)CC[C@H](O[C@@H]4O[C@H](CO)[C@@H](O)[C@H](O)[C@H]4O[C@@H]4O[C@@H](C)[C@H](O)[C@@H](O)[C@H]4O)C(C)(C)C3CC[C@@]2(C)[C@@]12COC(=O)C2 (stereo partly specified) | 32.4% [at 11.5 µM] (inactive) | –
C=C1CC[C@@H]2[C@@](C)(CO[C@@H]3O[C@H](CO)[C@@H](O)[C@H](O)[C@H]3O)[C@H](O)CC[C@@]2(C)[C@@H]1CC/C(C)=C/CO[C@@H]1O[C@H](CO)[C@@H](O)[C@H](O)[C@H]1O | 19.8% [at 25.6 µM] (inactive) | –
COC(=O)C1=COC(O[C@@H]2O[C@H](COC(=O)/C=C/c3ccc(O)cc3)[C@@H](O)[C@H](O)[C@H]2O)C2C(CO)=CCC12 (stereo partly specified) | 3.13% [at 25.6 µM] (inactive) | –
C[C@@H]1O[C@@H](O[C@H]2[C@H](Oc3cc(O)c(C(=O)CCc4ccc(O)cc4)c(O)c3)O[C@H](CO)[C@@H](O)[C@@H]2O)[C@H](O)[C@H](O)[C@H]1O | 36.2% (inactive) | –
CC(=O)OC1(C)CC(O)C2(O)C=COC(OC3OC(CO)C(O)C(O)C3O)C12 (stereo unspecified) | -16.8% [at 25.6 µM] (inactive) | –
Cc1cn2cc(CC(=O)N3CCC4(CC3)CN(Cc3ccc(-n5nccn5)cc3Cl)C4)nc2s1 | 55.7% (inactive) | –
C[C@@H]1CC[C@]2(C(=O)O)CC[C@]3(C)C(=CCC4[C@@]5(C)C[C@@H](O)[C@@H](O)C(C)(C)C5CC[C@]43C)C2[C@]1(C)O (stereo partly specified) | -1.86% [at 25.6 µM] (inactive) | –
CC1(C)CC(NC(=O)C(=O)Nc2ccc(Cl)cc2)CC(C)(C)N1 | 1.04% (inactive) | –
CCC(C)/C=C(C)/C=C/C(=O)C1CCC(O)C(C)(O)C1=O (stereo unspecified) | – | 23.8 µM (active)
COC(=O)C1=COC(OC2OC(CO)C(O)C(O)C2O)C2C(COC(=O)/C=C/c3ccc(O)c(O)c3)C(O)C(O)C12 (stereo unspecified) | – | 2.51 µM (active)
CC1(C)O[C@H]2CC(=O)OC[C@@]23C1=C(O)C(=O)[C@]1(C)C3CC[C@@]2(C)[C@H](c3ccoc3)OC(=O)[C@H]3O[C@]321 (stereo partly specified) | 4.97% [at 25.6 µM] (inactive) | –
Cc1nc2ccccc2c(-c2ccc3c4c(ccnc24)CCO3)c1[C@H](OC(C)(C)C)C(=O)O | 61.9% (inactive) | –
C=C1CC[C@@]2(OC1)O[C@H]1CC3C4CC=C5C[C@@H](O[C@@H]6O[C@@H](C)[C@H](O)[C@@H](O)[C@H]6O)C[C@@H](O[C@@H]6O[C@H](C)[C@H](O)[C@H](O)[C@H]6O[C@@H]6O[C@@H](C)[C@H](O)[C@@H](O)[C@H]6O)[C@]5(C)C4CC[C@]3(C)[C@H]1[C@@H]2C (stereo partly specified) | 170% [at 11.5 µM] (inactive) | –
